Values joined by “and” are separate entries in the source; they are usually repeats but may differ in a detail not shown here. Equal entries are not always repeated. Results filed as inconclusive are left out. Active and inactive are the calls of the source. The call rests on the fitted dose curve; in most records, active means well fitted curve in the direction sought with a large enough effect; inconclusive means small, poorly fitted or top-dose-only effect, or another doubt; inactive means no such curve, though single readings can be large; an effect the other way counts as inactive or inconclusive. Bridge positions count the residues as written; N and C are the ends. Square brackets hold non-standard residues; d marks the D form. Peptide text beside a SMILES is read from it. * marks the point of attachment. ξ: configuration not given here. Octanoyl(6-Me) = CCC(C)CCCCC(=O)*; ξThr(3R) = C[C@@H](O)C(N)C(=O)O; dDab = NCC[C@@H](N)C(=O)O; Dab = NCC[C@H](N)C(=O)O
Assays:
[1] = Viability qHTS for spleen associated tyrosine kinase inhibitor (SYKi) naive MV4-11 cells (AID 1963823); settings: MV4-11 AML viability, CellTiter-Glo luminescence, 72 h; series mostly up to 45 µM; further: nearly all actives have a fitted effect of over 40% in size
In short: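 CellTiter-Glo luminescence, 10 min room-temperature incubation, gave viability. Cells: naive MV4-11 (500/well), treated 72 hr at 37 C, 5% CO2.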

[2] = Viability qHTS for spleen associated tyrosine kinase inhibitor (SYKi) drug resistant MV4-11 cells (AID 1963824); settings: SYKi-resistant MV4-11 viability, CellTiter-Glo, 72 h; series mostly up to 45 µM; further: nearly all actives have a fitted effect of over 35% in size
In short: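 SYK inhibitor-resistant MV4-11 AML cells, 500 per well, added to predispensed compounds and incubated 72 hr at 37 C, 5% CO2. Viability measured by CellTiter-Glo luminescence after 10 min at room temperature.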

[3] = Quantitative highthroughput screen to assess conditional lethalithy of NOMO1 cells grown in RPMI1640 with untreated serum (RPMI+s) (AID 1963876); settings: NOMO1 AML cells in RPMI+serum, CellTiter-Glo viability, 48 h; series mostly up to 45.8 µM; further: nearly all actives have a fitted effect of over 35% in size;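 on Viability: 100% = DMSO wells and 0% = empty wells without cells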
In short: (§1)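 Each medium arm—HPLM with 10% dialyzed FBS, or RPMI1640 with 5 mM glucose and 10% untreated or dialyzed FBS—was screened against an 11-point, 3-fold compound titration for 48 h at 37 °C, with CellTiter-Glo luminescence as endpoint.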

[4] = Quantitative highthroughput screen to assess conditional lethalithy of NOMO1 cells grown in RPMI1640 with dialyzed fetal bovine serum (RPMI+ds) (AID 1963877); settings: NOMO1 in RPMI+dialyzed FBS viability, ATP luminescence, 48 h; series mostly up to 45.8 µM; further: nearly all actives have a fitted effect of over 30% in size;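 on Viability: 100% = DMSO control wells and 0% = empty wells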
In short: as §1

[5] = Quantitative highthroughput screen to assess conditional lethalithy of NOMO1 cells grown in Human Plasma-Like Medium with dialyzed fetal bovine serum (HPLM+ds) (AID 1963878); settings: NOMO1 AML cells in HPLM+ds, CellTiter-Glo viability, 48 h; series mostly up to 45.8 µM; further: nearly all actives have a fitted effect of over 35% in size;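 on Viability: 100% = DMSO wells and 0% = empty wells on each plate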
In short: as §1

[6] = Quantitative highthroughput screen to assess conditional lethalithy of P12 Ichikawa cells grown in Human Plasma-Like Medium with dialyzed fetal bovine serum (HPLM+ds) (AID 1963879); settings: ATP luminescence, 48 h; Potency: viability; series mostly up to 45.8 µM; further: nearly all actives have a fitted effect of over 35% in size
In short: as §1

[7] = Quantitative highthroughput screen to assess conditional lethalithy of P12 Ichikawa cells grown in RPMI1640 with dialyzed fetal bovine serum (RPMI+ds) (AID 1963880); settings: ATP luminescence, 48 h; Potency: P12-Ichikawa viability; series mostly up to 45.8 µM; further: nearly all actives have a fitted effect of over 35% in size;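 on Viability: 100% = DMSO wells and 0% = empty wells on each plate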
In short: as §1

[8] = Quantitative highthroughput screen to assess conditional lethalithy of P12 Ichikawa cells grown in RPMI1640 with untreated serum (RPMI+s) (AID 1963881); settings: ATP luminescence, 48 h; Potency: viability; series mostly up to 45.8 µM; further: nearly all actives have a fitted effect of over 35% in size;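 on Viability: 100% = DMSO wells and 0% = empty wells without cells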
In short: as §1

[9] = Quantitative highthroughput screen to assess conditional lethalithy of SEM cells grown in Human Plasma-Like Medium with dialyzed fetal bovine serum (HPLM+ds) (AID 1963882); settings: SEM B-ALL cells in HPLM+ds, CellTiter-Glo viability, 48 h; series mostly up to 45.8 µM; further: nearly all actives have a fitted effect of over 35% in size
In short: as §1

[10] = Quantitative highthroughput screen to assess conditional lethalithy of SEM cells grown in RPMI1640 with unreated serum (RPMI+s) (AID 1963883); settings: SEM B-ALL cells, CellTiter-Glo viability, 48 h; series mostly up to 45.8 µM; further: nearly all actives have a fitted effect of over 35% in size;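 on Viability: 100% = DMSO wells and 0% = empty wells without cells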
In short: as §1

[11] = Quantitative highthroughput screen to assess conditional lethalithy of SEM cells grown in RPMI1640 with dialyzed fetal bovine serum (RPMI+ds) (AID 1963884); settings: SEM B-ALL cells, RPMI+dialyzed FBS, CellTiter-Glo viability, 48 h; series mostly up to 45.8 µM; further: nearly all actives have a fitted effect of over 35% in size;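 on Viability: 100% = DMSO control wells and 0% = empty wells without cells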
In short: as §1

[12] = Cellular viability qHTS for adrenocortical cancer (ACC) cell line SW-13 (AID 1963989); settings: SW-13 ACC cells viability, CellTiter-Glo, 48 h; activity (max response): hits give low values; further: nearly all actives have a fitted effect of over 65% in size;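 on activity (max response): cells grown in serum-free medium with ITS supplement; on the % scale 0 is the no-effect control and ±100 the full control effect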
In short: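 IC50 and maximal-response values come from four-parameter logistic fits of titration data. SW-13 cells in serum-free medium received compounds (up to 46 uM final) for 48 h before CellTiter-Glo luminescence.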

[13] = Cellular viability qHTS for adrenocortical cancer (ACC) cell line NCI-H295R (AID 1963990); settings: CellTiter-Glo ATP luminescence, 48 h; series mostly up to 46.1 µM; further: nearly all actives have a fitted effect of over 60% in size
In short: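 Adrenocortical carcinoma cells, suspended at 300 000 cells/mL in serum-free DMEM plus ITS, rested overnight before pin transfer of compound. After two days' incubation, ATP-dependent luminescence was recorded and curve-fitted.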
Potency means the concentration at half of the fitted maximal effect.

O=C(OC1C[C@H]2CC[C@@H](C1)[N+]21CCCC1)C(O)(c1ccccc1)c1ccccc1 (stereo partly drawn)
inactive: Potency [1] | Potency [2] | Potency [3] | Potency [4] | Potency [5] | Potency [6] | Potency [7] | Potency [8] | Potency [9] | Potency [10] | Potency [11] | activity (max response) [12] -1.15% | Potency [13]

CCCS(=O)(=O)Nc1ccc(F)c(C(=O)c2c[nH]c3ncc(-c4ccc(Cl)cc4)cc23)c1F
inactive: Potency [3] | Potency [4] | Potency [5] | Potency [6] | Potency [7] | Potency [8] | Potency [9] | Potency [10] | Potency [11] | activity (max response) [12] -1.45% | Potency [13]
active: Potency [1] 14800 nM | Potency [2] 16.6 µM

COc1ccc(C[C@@H](C)[C@@H](C)Cc2ccc(OC)c(OC)c2)cc1OC
active: Potency [1] 6610 nM | Potency [2] 11.8 µM | Potency [3] 2350 nM | Potency [4] 2640 nM | Potency [5] 833 nM | Potency [6] 2350 nM | Potency [7] 2350 nM | Potency [8] 2350 nM | Potency [9] 2640 nM | Potency [10] 2640 nM | Potency [11] 2640 nM
inactive: activity (max response) [12] -32.2% | Potency [13]

CCC(C)CCCCC(=O)N[C@@H](CCN)C(=O)NC(C(=O)N[C@H](CCN)C(=O)N[C@@H]1CCNC(=O)C([C@@H](C)O)NC(=O)[C@@H](CCN)NC(=O)[C@@H](CCN)NC(=O)[C@@H](CC(C)C)NC(=O)[C@H](Cc2ccccc2)NC(=O)[C@H](CCN)NC1=O)[C@@H](C)O (stereo partly drawn) ({Octanoyl(6-Me)}-[Dab][ξThr(3R)][dDab][dDab][Dab]F[dL][dDab][dDab][ξThr(3R)]; lactam 4-C)
inactive: Potency [1] | Potency [2] | Potency [3] | Potency [4] | Potency [5] | Potency [6] | Potency [7] | Potency [8] | Potency [9] | Potency [10] | Potency [11] | activity (max response) [12] 3.16% | Potency [13]

CC1CNc2c(cccc2S(=O)(=O)N[C@@H](CCCN=C(N)N)C(=O)N2CC[C@@H](C)C[C@@H]2C(=O)O)C1 (stereo partly drawn)
inactive: Potency [1] | Potency [2] | Potency [3] | Potency [4] | Potency [5] | Potency [6] | Potency [7] | Potency [8] | Potency [9] | Potency [10] | Potency [11] | activity (max response) [12] -14.2% | Potency [13]

O=C(CCCCCCC(=O)Nc1cccnc1)NO
active: Potency [1] 3320 nM | Potency [2] 3.72 µM | Potency [3] 20900 nM | Potency [4] 20900 nM | Potency [5] 18700 nM | Potency [6] 7430 nM | Potency [7] 7430 nM | Potency [8] 8330 nM | Potency [9] 8330 nM | Potency [10] 8330 nM | Potency [11] 6620 nM | Potency [12] 12.6 µM | Potency [13] 4.47 µM

COc1nc(N)nc2c1ncn2[C@@H]1O[C@H](CO)[C@@H](O)[C@@H]1O
inactive: Potency [1] | Potency [2] | Potency [3] | Potency [4] | Potency [5] | Potency [6] | Potency [7] | Potency [8] | Potency [9] | Potency [10] | Potency [11] | activity (max response) [12] -9.37% | Potency [13]

CC(C)C[C@H](NC(=O)[C@H](CCc1ccccc1)NC(=O)CN1CCOCC1)C(=O)N[C@@H](Cc1ccccc1)C(=O)N[C@@H](CC(C)C)C(=O)[C@@]1(C)CO1
active: Potency [1] 3 nM | Potency [2] 10.6 nM and 4.7 nM | Potency [3] 37.2 nM | Potency [4] 37.2 nM | Potency [5] 37.2 nM | Potency [6] 33.2 nM | Potency [7] 23.5 nM | Potency [8] 20.9 nM | Potency [9] 13.2 nM | Potency [10] 8.3 nM | Potency [11] 13.2 nM | Potency [12] 103 nM and 112 nM | Potency [13] 65.1 nM and 63.1 nM

O=C1c2c(O)cc(O)cc2OC(c2ccc(O)c(O)c2)C1O (stereo not drawn)
inactive: Potency [1] | Potency [2] | Potency [3] | Potency [4] | Potency [5] | Potency [6] | Potency [7] | Potency [8] | Potency [9] | Potency [10] | Potency [11] | activity (max response) [12] -4.92% | Potency [13]

CN1c2cc(O)c(N=NC(N)=O)cc2CC1S(=O)(=O)O (stereo not drawn)
inactive: Potency [1] | Potency [2] | Potency [3] | Potency [4] | Potency [5] | Potency [6] | Potency [7] | Potency [8] | Potency [9] | Potency [10] | Potency [11] | activity (max response) [12] 12.8% | Potency [13]

CC(C)(C)c1cnc(CSc2cnc(NC(=O)C3CCNCC3)s2)o1
active: Potency [1] 296 nM | Potency [2] 0.332 µM | Potency [3] 1050 nM | Potency [4] 935 nM | Potency [5] 590 nM | Potency [6] 166 nM | Potency [7] 1320 nM | Potency [8] 1180 nM | Potency [9] 662 nM | Potency [10] 935 nM | Potency [11] 833 nM | Potency [12] 0.631 µM | Potency [13] 7.94 µM

Reference: PubChem BioAssay (NCATS)
